# Experimental data from ChEMBL document CHEMBL5308504, “Tm Shift (DSF) assay results for EUbOPEN Chemogenomics Library” (2023).
# Columns and labels:
# [1] = biological target: Bromodomain-containing protein 4 (Homo sapiens) (UniProt O60885); conditions: Compound concentration 20.0 uM, Protein concentration 2.0 uM, Result type QC Liability
# [2] = biological target: T1, Transcription intermediary factor 1-alpha (Homo sapiens) (UniProt O15164); conditions: Compound concentration 20.0 uM, Protein concentration 2.0 uM, Result type QC Liability
# T1 sequence (whole entry): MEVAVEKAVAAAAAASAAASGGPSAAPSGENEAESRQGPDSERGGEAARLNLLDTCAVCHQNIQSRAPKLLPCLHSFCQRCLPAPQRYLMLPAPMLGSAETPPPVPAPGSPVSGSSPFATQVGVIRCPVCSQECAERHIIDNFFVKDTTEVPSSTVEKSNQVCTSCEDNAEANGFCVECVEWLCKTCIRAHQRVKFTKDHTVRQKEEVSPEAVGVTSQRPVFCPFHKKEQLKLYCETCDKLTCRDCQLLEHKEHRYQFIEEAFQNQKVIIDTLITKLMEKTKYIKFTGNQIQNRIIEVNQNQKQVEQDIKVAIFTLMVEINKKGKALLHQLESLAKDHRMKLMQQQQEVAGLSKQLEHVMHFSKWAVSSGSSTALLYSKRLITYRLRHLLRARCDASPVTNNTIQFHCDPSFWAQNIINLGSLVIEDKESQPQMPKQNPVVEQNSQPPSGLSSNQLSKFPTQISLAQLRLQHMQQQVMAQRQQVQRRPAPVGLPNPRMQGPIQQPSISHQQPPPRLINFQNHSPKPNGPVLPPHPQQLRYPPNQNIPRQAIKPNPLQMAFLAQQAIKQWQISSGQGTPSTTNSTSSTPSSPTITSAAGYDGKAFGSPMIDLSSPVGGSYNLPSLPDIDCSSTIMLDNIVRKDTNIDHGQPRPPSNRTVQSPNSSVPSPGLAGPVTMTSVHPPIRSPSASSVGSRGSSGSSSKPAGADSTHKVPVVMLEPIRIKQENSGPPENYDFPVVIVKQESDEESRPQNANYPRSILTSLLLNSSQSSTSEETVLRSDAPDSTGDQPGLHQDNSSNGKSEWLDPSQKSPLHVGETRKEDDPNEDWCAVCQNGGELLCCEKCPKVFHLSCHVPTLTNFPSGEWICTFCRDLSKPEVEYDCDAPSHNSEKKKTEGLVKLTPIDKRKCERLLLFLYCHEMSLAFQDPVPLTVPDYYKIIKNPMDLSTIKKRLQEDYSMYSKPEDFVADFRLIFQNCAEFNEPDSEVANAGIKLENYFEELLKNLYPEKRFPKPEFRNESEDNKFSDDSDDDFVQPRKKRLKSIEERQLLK
Compound,ΔTm [1],ΔTm [2]
CCOC(=O)N1CCC(CN(Cc2ccc(Cl)cc2)Cc2ccc([N+](=O)[O-])s2)C1 (centres undefined),-2.61 °C,-4.19 °C
CCn1c(CNC(=O)c2ncc(C)nc2N)[n+](CC)c2ccc(C(=O)N(C)CCN(C)C)cc21,-1.53 °C,-0.01 °C
O=C1Nc2ccc(I)cc2/C1=C/c1cc(Br)c(O)c(Br)c1,-0.9 °C,-2.17 °C
O=C(Cc1ccccc1)Nc1nnc(N2CC[C@@H]3[C@H]2CN3c2cccnn2)s1,-3.72 °C,-3.22 °C
CN1CCc2cc(Nc3ncc(C(F)(F)F)c(NCc4cc[nH]n4)n3)ccc2C1,-1.83 °C,-1.85 °C
Nc1nccc(-c2c(-c3ccc(F)cc3)ncn2C2CCN(Cc3ccon3)CC2)n1,-2.58 °C,-2.27 °C
CNC(=O)COc1cc2cc(Nc3nc(N4CCC(C(=O)N(C)C)CC4)ncc3Cl)cc(OC)c2n(C)c1=O,-1.01 °C,-0.08 °C
COc1cc(C(=O)NCCOCCOCCOCCC(=O)Nc2cccc3c2C(=O)N(C2CCC(=O)NC2=O)C3=O)ccc1Nc1ncc(C(F)(F)F)c(Oc2cccc3c2C(=O)CC3)n1 (centres undefined),-4.34 °C,0.52 °C
COc1cc(Oc2nc(-c3ccc(NC(=O)C4CCOC4)cc3)nn3c(C)nc(C)c23)cc(OC)c1OC (centres undefined),-1.75 °C,0.42 °C
Cc1cc(CN(CC(=O)Nc2ccc(Cl)cc2Cl)C2CCCCC2)ccc1OCC(=O)O,-1.17 °C,-0.29 °C
CNC(=O)c1cccc(-c2ccc3c(N4CCOC[C@@H]4C)nc(N4CCOC[C@@H]4C)nc3n2)c1,-1.42 °C,-1.47 °C
CC(C)S(=O)(=O)c1ccccc1Nc1nc(N[C@@H]2CCCN(CCCCCCCNC(=O)COc3cccc4c3C(=O)N(C3CCC(=O)NC3=O)C4=O)C2)ncc1Cl (some centres undefined),1.89 °C,0 °C
Cc1cc2ncnn2cc1Nc1ncc2c(n1)n(C1CCOCC1)c(=O)n2C,-1.59 °C,-4.66 °C
CCc1nc(-c2cccc(C)c2)c(-c2ccncc2)s1,0.55 °C,-3.01 °C
O=C(Nc1cc2cc[nH]c(=O)c2cc1Cl)[C@H]1CNC[C@@H]1c1cccnc1,-1.63 °C,-2.69 °C
CN(C)C(=O)Cn1cc(-c2nc(C3(c4ccc(-c5cnc(N)nc5)cc4)CC3)no2)cn1,-1.16 °C,0.32 °C
CN1CCN(c2ccc(/C=C(\C#N)c3ccccc3Br)cc2)CC1,-4.31 °C,-4.7 °C
O=C1COc2cc(C(=O)N(Cc3ccc(C(=O)Nc4ccncn4)cc3)C3CC3)ccc2N1,0.06 °C,-2.92 °C
CC(=O)Nc1cccc(-n2c(=O)n(C3CC3)c(=O)c3c(Nc4ccc(I)cc4F)n(C)c(=O)c(C)c32)c1,-2.35 °C,-2.86 °C
CCCCC(C)(O)C/C=C/[C@H]1[C@H](O)CC(=O)[C@@H]1CCCCCCC(=O)O (some centres undefined),-1.42 °C,-0.79 °C
Cc1ccc(C(=O)Nc2cc(N3CCN(C)CC3)cc(C(F)(F)F)c2)cc1-n1cc(-c2cnn(C)c2C)nn1,-2.13 °C,-1.79 °C
O=C1NC(=NCc2cccs2)SC1=Cc1ccc2ncccc2c1,0.38 °C,-1.13 °C
CNC(=O)c1ccc2c(c1)NC(=O)/C2=C(\Nc1ccc(CN2CCCCC2)cc1)c1ccccc1,-3.03 °C,-3 °C
CC(C)c1cnc(NC(=O)Cc2ccccc2)s1,-1.14 °C,-1.45 °C

Compound,ΔTm [1],ΔTm [2]
O=C(CCSCc1ccco1)NNC(=O)N1Cc2ccccc2Oc2ccc(Cl)cc21,-3.5 °C,-1.32 °C
O=C(CNC(=O)c1ccc(-c2ccccc2)cc1)NC1CCCc2ccccc21 (centres undefined),-5.93 °C,2.55 °C
COc1cc2ncnc(Nc3ccc4c(cnn4Cc4ccccc4)c3)c2cc1OC,-0.65 °C,-2.15 °C
Clc1cccc(Nc2nccc(NCCCN3CCOCC3)n2)c1,-3.15 °C,-3.59 °C
COc1ccc(-c2cc3c(C)nc(N)nc3n([C@H]3CC[C@H](OCCO)CC3)c2=O)cn1,-0.11 °C,-2.05 °C
Fc1ccc(Cl)cc1-c1nc(Nc2ccncc2)c2nccnc2n1,-2.28 °C,-1.86 °C
Nc1ncnc2c1ccn2[C@@H]1O[C@H]([C@@H](O)c2ccccc2)[C@@H](O)[C@H]1O,-2.22 °C,-3.4 °C
C[C@H](CCC(=O)O)[C@H]1CC[C@H]2[C@@H]3CC[C@@H]4C[C@H](O)CC[C@]4(C)[C@H]3C[C@H](O)[C@]12C,-3.05 °C,-3.23 °C
CN(C(=O)c1cnn2cccnc12)c1cc2c(cc1N1CCOCC1)C(=O)N(C[C@@H](F)C(C)(C)O)C2,0.93 °C,-2.51 °C
CC(C)(c1ccc(OCc2cccc(COc3ccc(C(=N)N)cc3)c2)cc1)c1ccc(O[C@@H]2O[C@H](C(=O)O)[C@@H](O)[C@H](O)[C@H]2O)cc1,0.58 °C,-5.37 °C
COc1ccccc1N1CCN(c2ncnc3c2cnn3-c2ccccc2)CC1,0.01 °C,0.1 °C
CC(C)(O)CNC(=O)N1C(=O)N(c2cccc(C(F)(F)F)c2)C2=C(C(=O)CC2)[C@@H]1c1ccc(C#N)cc1,-0.6 °C,0.83 °C
N[C@@H]1CCCN(c2c(/C=C3\SC(=O)NC3=O)cccc2-c2ccccc2)C1,-2.91 °C,-2.28 °C
CCOC(=O)/N=C(\N)c1ccc(OCc2cccc(COc3ccc(C(C)(C)c4ccc(OC(=O)OCC)cc4)cc3)c2)cc1,-10.4 °C,-0.45 °C
CCNc1ccc(-c2nn(-c3ccccc3C)c3c2C(C)Cc2nc(NC(=O)OC)sc2-3)cn1 (centres undefined),-2.96 °C,-3.54 °C
COc1cc(C)c(S(=O)(=O)N(C)CCC(=O)N[C@H]2CC[C@@H](N3CCC4CN(C)CC4C3)CC2)c(C)c1 (some centres undefined),-4.82 °C,-0.4 °C
CN1CCN(c2ccc(-n3cc(-c4ccncc4OCC4CCNCC4)cn3)cc2)CC1,-1.52 °C,-2.76 °C
COc1cccc(Cn2cc(C(=O)Nc3ccc(C)c(S(=O)(=O)N4CCOCC4)c3)c(-c3ccc(C)cc3)n2)c1,1.27 °C,4.1 °C
COc1ccccc1Nc1nc(-c2nn(Cc3c(F)cc(OCCCO)cc3F)c3ccccc23)ncc1OC,-0.6 °C,-1.94 °C
C1=Cc2ccccc2C(=C2CCN(CCCCc3nnn[nH]3)CC2)c2ccccc21,-12.7 °C,-0.3 °C
Cc1cc(-c2cc3ncccc3c(OC[C@H]3CCCNC3)n2)ccc1N(C)C,-2.56 °C,-2.49 °C
COc1cc(-c2nn([C@H]3CC[C@H](N4CCN(C(C)=O)CC4)CC3)c3ncnc(N)c23)ccc1NC(=O)c1cc2ccccc2n1C,0.13 °C,-0.55 °C
Cc1cc(S(=O)(=O)N2CC(C)(C)c3cc(-c4ccc(C(F)(F)F)cc4)ccc32)ccc1OCC(=O)O,0.64 °C,0.9 °C
Cc1c(N2CCNCC2)nc2ccc(Br)cc2c1C(=O)NC[C@H](CCC(=O)O)c1ccccc1Cl,-1.62 °C,-1.51 °C

Compound,ΔTm [1],ΔTm [2]
CN1CCN(c2ccnc(NCCc3ccccc3)n2)CC1,-0.31 °C,-0.99 °C
FC(F)(F)c1ccc(CNc2ccc(Cc3c[nH]c4ncc(Cl)cc34)cn2)cn1,2 °C,1.98 °C
CS(=O)(=O)NCC[C@H](NC(=O)c1cncc2c1cnn2-c1ccc(F)cc1)c1ccnc(S(C)(=O)=O)c1,-0.38 °C,0.28 °C
Cc1ncsc1-c1ccc(CNC(=O)[C@@H]2C[C@H](O)CN2C(=O)[C@@H](NC(=O)C2(F)CC2)C(C)(C)C)c(OCCOc2ccc(CN3CCN(c4cc(-c5ccccc5O)nnc4N)CC3)cc2)c1 (relative stereo),14.5 °C,1.57 °C
Cc1nn(C)c(COc2ccc(N3CCN(S(=O)(=O)N(C)C)CC3)cc2)c1-c1cccc2c(CCCOc3cccc4ccccc34)c(C(=O)O)n(CCN3CCOCC3)c12,-12.6 °C,-0.84 °C
CC1CCN(c2ccnc(NCc3cn(C)cn3)n2)CC1,-1.06 °C,-0.77 °C
CC(C)(O)[C@H](F)CN1Cc2cc(NC(=O)c3cnn4cccnc34)c(N3CCOCC3)cc2C1=O,-0.35 °C,-2.63 °C
CC(=O)c1ccc2c(c1)/C(=C(/NC1CCN(C)CC1)c1ccc3c(c1)OCO3)C(=O)N2,-0.52 °C,0.21 °C
CC(C=CC1=C(C)CCCC1(C)C)=CC=CC(C)=CC(=O)O,-5.12 °C,-4.24 °C
CN(C)CC#Cc1ccc2[nH]c3c(c2c1)-c1nc(N)ncc1CCC3,-1.33 °C,-0.98 °C
O[C@]1(C(F)(F)F)CCCC[C@H]1Nc1ccc(F)cc1,-1.92 °C,-2.51 °C
COc1cc(-c2cn[nH]c2)ccc1C(=O)Nc1ccc2c(c1)CCNCC2,-1.67 °C,-2.57 °C
C[C@H](CCOc1cccc(CC(=O)O)c1)N(Cc1cccc(C(F)(F)F)c1Cl)CC(c1ccccc1)c1ccccc1,-6.66 °C,-0.56 °C
CCN(CC)C/C=C/C(=O)Nc1cc2c(Nc3ccc(F)c(Cl)c3)ncnc2cc1OCC1CC1,-1.26 °C,-0.54 °C
COc1cc(C(=O)NCCOCCOCCOCC(=O)N[C@H](C(=O)N2C[C@@H](O)C[C@H]2C(=O)NCc2ccc(-c3scnc3C)cc2)C(C)(C)C)ccc1Nc1ncc(C(F)(F)F)c(Oc2cccc3c2C(=O)CC3)n1,0.11 °C,2.2 °C
CN(C)c1ncc2cc(-c3ccc(-c4ncccc4F)cc3Cl)c(=O)n(C[C@H]3OC[C@H](N)CO3)c2n1,-2 °C,-2.59 °C
CNc1ncc2cc(-c3ccc(-c4ncccc4F)cc3Cl)c(=O)n(C[C@H]3OC[C@H](N)CO3)c2n1,-2.59 °C,-3.59 °C
CN(C)C/C=C/C(=O)Nc1cc2c(Nc3ccc(F)c(Cl)c3)ncnc2cc1OC[C@@H]1CCCO1,-0.58 °C,-0.17 °C
COCCOCn1c(S(C)(=O)=O)nc2c1c(=O)n(C)c(=O)n2C,-12.2 °C,0.18 °C
CNC(=O)c1c(F)cccc1Nc1nc(Nc2cc3c(cc2OC)CCN3C(=O)CN(C)C)nc2[nH]ccc12,-1.02 °C,-1.89 °C
Cc1n[nH]c2ncc(C(=O)N3CCC[C@H]3c3ccc(Cl)cc3)cc12,0 °C,-1.73 °C
Cc1cc2c(ncn2C2(C)CN(C(=O)c3ccn(CC4CCN([C@H]5C=CCCCC5)CC4)c3)C2)c(N)n1,-1.87 °C,-2.7 °C
CCCNc1ccc2ncc(-c3ccncc3)n2n1,-0.06 °C,-2.61 °C
CNc1nc(-c2ccc3c(N)n[nH]c3c2)cc(N2C[C@@H](C(=O)NC3CCCCC3)CC[C@H]2C)n1,0.26 °C,-2.05 °C
